Screening results (PubChem BioAssay)
This is one part of a sample in which hits are shown more often than they occur.
Pf Dd2 growth: blocks in vitro growth of P. falciparum Dd2. P. falciparum Dd2 growth, SYBR Green, 72 h. Potency, µM (top dose mostly 28.9 µM), inactives show at the highest dose activity, negative = inhibition, usual class: inhibitors. actives 4.3% (n = 120,000). AID 1347417; active = well fitted inhibition curve with a large enough effect;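 also: plate controls were DMSO vehicle for no effect and reference drug for full effect; nearly all actives have a fitted effect of over 65% in size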
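Infected erythrocytes (Dd2, 0.3% parasitemia, 2.5% hematocrit final) are added to compound in RPMI-1640/Albumax II medium, grown 72 h at 37C in low oxygen, then lysed with saponin/Triton-X containing SYBR Green and read by fluorescence.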
* hit, by the source's call; i = inactive; ! = a repeat was not active; [ ] = another dose, or the depositor's remark. Potency is read from the fitted curve at half-maximal effect.

SMILES	Pf Dd2 growth
Cc1ccc(Cn2c(SCc3ccc(C(=O)NC4CCCCC4)cc3)nc3ccncc32)cc1	11µM*
CC(C)c1ccc(CC(=O)N2CCCc3ncc(C(=O)Nc4ccccc4)cc32)cc1	-8%[44.1 µM]
Cc1ccc(Cn2c(CN3CCC(C(=O)NCC(C)c4ccccc4)CC3)cc3ccccc32)cc1 (stereo unspecified)	i
CCNC(=O)N[C@H]1[C@H](O)[C@H](O)C[C@@H]1c1ccc(C)cc1	-11%[44.1 µM]
COC(=O)CNC(=O)c1nc(-c2ccc(Cl)cc2Cl)c2cnccn12	-22%
COc1ccc(Nc2cc(C(=O)NC3CCCC3)c3ccccc3n2)cc1	4%
CN(C)[C@@H]1CN(C(=O)CCc2ccccc2)CC[C@]1(O)c1ccccc1	-12%[5.79 µM]
O=c1[nH]c(C2CCCN(Cc3cccc(Cl)c3)C2)nc2ccc(F)cc12 (stereo unspecified)	10µM*!
CNC(=O)CCn1ncc2cc(OCc3ccccc3-c3ccc(OC)cc3C)ccc21	5.6µM*
O=C(NC1CC1)C1CCC(=O)N(CCCc2ccccc2)C1 (stereo unspecified)	-11%
CCNC(=O)Nc1ccc(OCC(=O)NCc2cccs2)nc1	i
Cc1ccc(-c2cccc(CN3C4CCC3CN(C(C)C)C4)c2)c(C)c1	10µM*
Cc1ccc(C(=O)/C=C/c2cn(CC(O)CN3CCCCCC3)c3ccccc23)cc1 (stereo unspecified)	13µM*
CCN1CCN(CC(O)COc2cccc(CN(C)Cc3cc(C)on3)c2)CC1 (stereo unspecified)	-11%
COc1ccc(C(=O)N2CCC3(CC2)OCC(C(=O)N2CCCC2)N3C(=O)c2ccc(F)cc2)cc1 (stereo unspecified)	-2%
O=C(Nc1ccccc1F)N1CC2CCC(C1)N2Cc1ccc(-c2ccccc2)cc1	6%
NC(=O)NCC(=O)N1CCC2(CCCN(CCCc3ccccc3)C2)C1 (stereo unspecified)	6%
O=C(NC1CC1)c1ccccc1OC1CN(Cc2ccc(F)c(F)c2)C1	i
Cc1cc2nc3n(c(=O)c2n1CC(=O)Nc1ccc(Br)cc1F)CCC3	i
COc1cc(OC)c(NC(=O)c2cnn(-c3cccc(Cl)c3C)c2C2CCN(C(=O)OC(C)(C)C)CC2)cc1Cl	3.5µM*
CCOc1cc(C(=O)N2CCC[C@H]2c2nc(-c3ccc(C)cc3)no2)cc(OCC)c1OCC	i
CC(C)N1C(=O)C2(CCCC2)C1C(=O)NCc1nc2ccccc2n1C (stereo unspecified)	-17%
COc1ccc(CN2CCN(Cc3cc(=O)oc4cc(C)ccc34)CC2)c(OC)c1OC	-6%
CCN(CC)Cc1cnc2c(C(=O)N3CCC(C(N)=O)CC3)cnn2c1	-9%
CC(=O)N1CCN(C(=O)C[C@@H]2CCNC[C@@H]2Cc2cc(-c3ccccc3)on2)CC1	i
SMILES	Pf Dd2 growth
CCCC(=O)N1CCc2cc(OC)c(OC)cc2C1COc1ccc(C(=O)OC)cc1 (stereo unspecified)	10µM*
COC(=O)C(NC(=O)N1CCc2nc3cc(-c4ccccc4)[nH]n3c(=O)c2C1)C(C)C (stereo unspecified)	i[5.79 µM]
COc1ccc(-c2nc(-c3ccccc3)c(-c3ccccc3)[nH]2)cc1Br	-2%
COCC(=O)N1CC[C@H]2COC(=O)N2c2cc(F)ccc2C1	7%[44.1 µM]
Cc1cccc(OCCCCn2c(C3CC(=O)N(c4ccc(C)cc4C)C3)nc3ccccc32)c1 (stereo unspecified)	11µM*
Cc1nc(C(=O)N2CCC(c3nnc(CN4CCCC4)n3C)CC2)cs1	18%
COCCc1nncn1C1CCN(S(=O)(=O)c2cc(F)ccc2F)CC1	i
CCS(=O)(=O)N1CC[C@H]2C(=O)NCCCCCCN(Cc3ccncc3)[C@@H]2C1	16%
CCOc1ccc(NC(=O)c2nnn3c2COC(c2ccc(Cl)cc2)C3)cc1 (stereo unspecified)	11%
COc1ccc(N2CCN(C(=O)CCc3conc3-c3ccc(F)cc3)CC2)cc1	i
O=C(Cc1ccc(N(Cc2ccc(F)cc2)C(=O)c2ccco2)cc1)N1CCOCC1	i
O=C(NC1CCCCCCC1)C1CCN(C(=O)c2ncn3c2COC(c2ccc(Cl)cc2)C3)CC1 (stereo unspecified)	-18%
COc1ccc(C2Cn3cnc(C(=O)N4CCC(C(=O)Nc5cccc(Cl)c5)CC4)c3CO2)cc1 (stereo unspecified)	-22%
Cc1ncc2n1C(=O)N(C1CCN([S+](=O)([O-])c3cccc(C(F)(F)F)c3)CC1)C2	i
COc1ccc2[nH]cc(CCN=C(NC(=O)c3cccc(Cl)c3)Nc3nc(C)cc(C)n3)c2c1	8.9µM*
O=[S+]([O-])(Nc1ccccc1)c1ccc2c(c1)OCCN(Cc1ccncc1F)C2	5µM*
CC(C)CCNC(=O)c1cnc2n1CCN(Cc1ccccc1F)CC2	-17%[44.1 µM]
COc1ccc2nc(CO[C@H]3CN(Cc4cn(C)c5ccccc45)C[C@H]3F)[nH]c2c1	-30%[44.1 µM]
CCn1ccc(C(=O)N2CCC([C@H]3[C@@H](OC)C(=O)N3C(C)C)CC2)n1	29%
O=C(Nc1cccc(-c2ccc(N3CCOCC3)nn2)c1)Nc1ccc2c(c1)CCC2	i
